{"source": "PubChem BioAssay (NCATS)", "key": {"[1]": {"molecular_target": "Cytochrome P450 3A4 (Homo sapiens) (UniProt P08684)", "sequence (P08684 whole entry, looked up)": "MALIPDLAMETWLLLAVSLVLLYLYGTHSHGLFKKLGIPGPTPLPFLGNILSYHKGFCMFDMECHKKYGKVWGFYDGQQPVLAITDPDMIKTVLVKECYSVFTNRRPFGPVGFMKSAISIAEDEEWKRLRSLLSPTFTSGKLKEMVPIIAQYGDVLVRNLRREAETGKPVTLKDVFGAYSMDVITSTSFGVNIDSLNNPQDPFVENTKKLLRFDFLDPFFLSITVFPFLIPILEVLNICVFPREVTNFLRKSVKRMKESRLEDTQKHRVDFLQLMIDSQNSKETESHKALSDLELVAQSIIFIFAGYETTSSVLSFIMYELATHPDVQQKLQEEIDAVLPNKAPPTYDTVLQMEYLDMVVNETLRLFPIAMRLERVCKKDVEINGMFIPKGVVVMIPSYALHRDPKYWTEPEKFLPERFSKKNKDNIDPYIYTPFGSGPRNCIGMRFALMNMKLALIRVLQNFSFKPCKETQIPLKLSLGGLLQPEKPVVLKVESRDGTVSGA", "test": "qHTS Assay for Activators of Cytochrome P450 3A4 (AID 885); also: nearly all actives have a fitted effect of over 65% in size", "settings": "recombinant CYP3A4, Luciferin-PPXE luminescence, 60 min; series mostly up to 57.1 µM", "in_short": "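Activators are scored by enhanced luminescence from CYP3A4 conversion of luciferin-PPXE (25uM, equal to KM) to luciferin, after 60 min at RT with an NADPH-regenerating system.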"}, "[2]": {"molecular_target": "Guanine nucleotide-binding protein G(i) subunit alpha-1 (Homo sapiens) (UniProt P63096)", "sequence (P63096 whole entry, looked up)": "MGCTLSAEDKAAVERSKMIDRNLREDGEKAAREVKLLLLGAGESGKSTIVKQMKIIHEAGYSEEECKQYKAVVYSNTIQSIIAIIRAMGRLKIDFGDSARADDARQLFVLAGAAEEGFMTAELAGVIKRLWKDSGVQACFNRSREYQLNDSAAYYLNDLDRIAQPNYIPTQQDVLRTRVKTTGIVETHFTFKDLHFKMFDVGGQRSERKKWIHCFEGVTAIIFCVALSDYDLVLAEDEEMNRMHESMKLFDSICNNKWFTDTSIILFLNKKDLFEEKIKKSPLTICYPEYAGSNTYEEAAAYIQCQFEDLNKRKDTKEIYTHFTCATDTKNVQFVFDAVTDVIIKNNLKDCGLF", "test": "qHTS Assay for Inhibitors of RGS12 GoLoco Motif Activity (Green Fluorophore) (AID 879);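 also: negative values mean loss of peptide binding seen as reduced polarization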", "settings": "Galphai1/FITC-RGS12 GoLoco peptide, fluorescence polarization; series mostly up to 57.1 µM", "in_short": "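A drop in FITC polarization marked displacement of the FITC-tagged RGS12 GoLoco peptide (10 nM) from Gαi1 (50 nM). Compounds were incubated 10 min at room temperature in Tris pH 7.5 buffer containing 150 mM NaCl, 0.1 mM GDP and 0.05% NP40; unlabeled peptide titration served as control.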"}, "[3]": {"test": "Cellular Toxicity (caspase-3) H-4-II-E (AID 663);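 also: cells exposed to compound for 16 hr before readout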", "settings": "H-4-II-E rat hepatoma, scaled: DMSO 0%, 100 µM tamoxifen 100%; series mostly up to 92.2 µM", "in_short": "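H-4-II-E rat hepatoma, 1500 cells/well, 5 hr settle at 37 °C; compound 16 hr, 37 °C, complete medium; Caspase-Glo 3/7, 20 min RT; luminescence. DMSO = 0%, 100 uM tamoxifen = 100%; Hill-equation AC50.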"}, "[4]": {"test": "Cellular Toxicity (caspase-3) Hek293 (AID 664);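 also: cells exposed to compound for 16 h at 37 °C before readout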", "settings": "HEK293 caspase-3 activation, DMSO = 0%, 100 µM tamoxifen = 100%; series mostly up to 92.2 µM", "in_short": "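Apoptosis readout: Caspase-Glo 3/7 signal in human HEK293 cells following 16-hour compound incubation. Responses scaled between DMSO baseline and 100 uM tamoxifen.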"}, "[5]": {"test": "Cellular Toxicity (caspase-3) N2a (AID 665);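 also: compound exposure lasted 16 h at 37 °C before readout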", "settings": "N2a cells, luminescence, normalized: DMSO 0%, 10 µM staurosporine 100%; series mostly up to 92.2 µM", "in_short": "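Concentration-response qHTS: compound-induced caspase-3/7 luminescence in N2a cells (16 h, 37 °C), relative to DMSO and 10 uM staurosporine controls; AC50 obtained using the standard Hill equation.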"}, "[6]": {"test": "Cellular Toxicity (caspase-3) NIH 3T3 (AID 666)", "settings": "NIH 3T3 caspase-3 activation, apoptosis/toxicity, 0% DMSO, 100% is 100 µM tamoxifen; series mostly up to 92.2 µM", "in_short": "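Activity: caspase-3/7 induction, NIH 3T3 cells, 16 hr treatment at 37°C, luminescent Caspase-Glo detection; AC50 via Hill equation.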"}, "[7]": {"test": "Cellular Toxicity (caspase-3) Renal Proximal Tubule (AID 667);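 also: cells exposed to compound for 16 hours at 37 °C before detection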", "settings": "renal proximal tubule cells, primary cells freshly taken from rat, solvent-only wells 0%, staurosporine 100%; series mostly up to 91.7 µM", "source_text": "NIH Chemical Genomics Center [NCGC]\nNIH Molecular Libraries Screening Centers Network [MLSCN]\nNational Institutes of Environmental Health Sciences [NIEHS]\nNational Toxicology Program [NTP]\nWe have developed a 1536-well cell-based assay for quantitative high throughput screening (qHTS) against a number of cell lines to determine in vitro caspase 3/7 activity of small molecules. This particular assay uses the primary kidney proximal tubule cells freshly isolated from rat.\nNCGC Assay Protocol Summary:\nThe Caspase-Glo 3/7 assay (Promega) is a homogeneous method to measure caspase-3 and caspase-7 activities in cultured cells. The quantitation of caspase 3/7 activity is based on the cleavage of a peptide-aminoluciferin substrate. After caspase cleaves the substrate the free aminoluciferin is liberated and serves as the substrate of luciferase, which generates the light. The luminescent signal is proportional to the amount of caspase 3/7 activity present.\nUsing the Caspase-Glo 3/7 assay, the amount of caspase 3/7 activity was measured in the rat kidney proximal tubule cells with complete culture medium following compound treatment for 16 hours. The assay was performed in opaque white 1536-well plates. In the screen, staurosporine and doxorubicin were used as positive controls. Library compounds were measured for their ability to cause the activation of caspase 3/7 in the cell line, as reflected by an increase in luminescence signal, in a concentration-dependent manner. Data were normalized to the controls for basal activity (DMSO only) and 100% stimulation (10 uM staurosporine). AC50 values were determined from concentration-response data modeled with the standard Hill equation.\nqHTS protocol for caspase 3/7 assay in rat kidney proximal tubule cells\n[Step] [Parameter] [Value] [Description]\n1. Reagent; 5 uL; 1000 rat kidney proximal tubule cells/well\n2. Time; 5 hr; 37 °C incubation\n4. […]\n8. Detection; Luminescence; Viewlux plate reader\nKeywords: caspase 3/7, apoptosis, rat kidney proximal tubule cells, luminescence, NTPHTS, NTPHTS_NCGC, NIEHS, EPA, DSSTox, MLSMR, MLSCN, NIH Roadmap, qHTS, NCGC"}, "[8]": {"molecular_target": "Cytochrome P450 3A4 (Homo sapiens) (UniProt P08684)", "test": "qHTS Assay for Inhibitors and Substrates of Cytochrome P450 3A4 (AID 884); also: nearly all actives have a fitted effect of over 50% in size; also: potency is read from the fitted curve at half-maximal effect", "settings": "recombinant CYP3A4, Luciferin-PPXE luminescence; series mostly up to 57.1 µM", "in_short": "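Luminescent readout of luciferin produced by CYP3A4 (20 nM) dealkylation of Luciferin-PPXE, 25 uM (its KM). NADPH-driven reaction ran 60 min at RT after 10 min compound preincubation; data scaled to 57 uM ketoconazole as 100% inhibition.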"}, "[9]": {"molecular_target": "Cytochrome P450 2C9 (Homo sapiens) (UniProt P11712)", "sequence (P11712 whole entry, looked up)": "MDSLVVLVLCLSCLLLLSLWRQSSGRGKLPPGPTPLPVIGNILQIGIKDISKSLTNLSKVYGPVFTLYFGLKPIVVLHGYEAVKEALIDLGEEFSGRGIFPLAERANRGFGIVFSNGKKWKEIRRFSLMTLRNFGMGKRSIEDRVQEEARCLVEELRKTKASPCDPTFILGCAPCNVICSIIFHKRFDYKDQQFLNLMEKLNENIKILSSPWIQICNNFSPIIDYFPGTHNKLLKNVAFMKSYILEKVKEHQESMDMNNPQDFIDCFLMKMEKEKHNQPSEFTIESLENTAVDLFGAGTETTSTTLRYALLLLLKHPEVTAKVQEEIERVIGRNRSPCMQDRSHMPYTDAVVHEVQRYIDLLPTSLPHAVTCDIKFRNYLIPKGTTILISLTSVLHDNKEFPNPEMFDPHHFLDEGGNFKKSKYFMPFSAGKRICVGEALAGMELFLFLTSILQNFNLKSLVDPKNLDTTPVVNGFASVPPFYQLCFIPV", "test": "qHTS Assay for Inhibitors and Substrates of Cytochrome P450 2C9 (AID 883); also: nearly all actives have a fitted effect of over 60% in size", "settings": "recombinant CYP2C9, luciferin-H luminescence, 60 min; series mostly up to 57.1 µM", "in_short": "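10nM CYP2C9 + 100uM Luciferin-H (=KM), 25mM KPO4; cpd 10 min 37C; NADPH regen, 60 min 37C; stop/detect with P450 Glo-Buffer 20 min; luminescence. Norm. to 57uM sulphaphenazole as full inhibition.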"}, "[10]": {"molecular_target": "Cytochrome P450 2C19 (Homo sapiens) (UniProt P33261)", "sequence (P33261 whole entry, looked up)": "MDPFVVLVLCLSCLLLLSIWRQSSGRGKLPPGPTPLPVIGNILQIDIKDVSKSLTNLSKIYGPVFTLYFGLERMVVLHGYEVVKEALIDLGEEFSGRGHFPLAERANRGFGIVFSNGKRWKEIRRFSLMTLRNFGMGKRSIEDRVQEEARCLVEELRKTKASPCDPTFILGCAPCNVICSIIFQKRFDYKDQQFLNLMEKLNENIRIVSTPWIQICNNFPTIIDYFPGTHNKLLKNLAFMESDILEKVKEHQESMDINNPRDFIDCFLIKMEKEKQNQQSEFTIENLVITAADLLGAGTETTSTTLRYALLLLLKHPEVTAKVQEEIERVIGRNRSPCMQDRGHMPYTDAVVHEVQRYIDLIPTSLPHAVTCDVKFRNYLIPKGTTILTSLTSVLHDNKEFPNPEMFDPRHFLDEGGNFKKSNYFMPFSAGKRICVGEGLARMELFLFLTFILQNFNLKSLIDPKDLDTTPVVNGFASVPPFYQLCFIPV", "test": "qHTS Assay for Inhibitors and Substrates of Cytochrome P450 2C19 (AID 899); also: potency is read from the fitted curve at half-maximal effect; nearly all actives have a fitted effect of over 60% in size", "settings": "recombinant CYP2C19, luciferin-H EGE luminescence", "in_short": "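Luminescent read-out of luciferin formed from Luciferin-H EGE (10uM, equal to KM). Enzyme 5nM in 50mM KPO4; compound added, 10 min at 37C, then NADPH regenerating system for 60 min at 37C. Full inhibition defined by 57uM ketoconazole.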"}}, "note": "Unmarked numbers belong to inactive results. Results filed as inconclusive are left out. Entries that show only a call come without a potency. Active and inactive are the calls of the source. Calls follow the shape of the dose curve; as a rule, active = well fitted curve in the direction sought with a large enough effect; inconclusive = small, poorly fitted or top-dose-only effect, or another doubt; inactive = no such curve, though single readings can be large; an effect the other way counts as inactive or inconclusive.", "data": [{"compound": "Cc1ccccc1CN1C2=NCCN2C(=O)C2=C1CCN(Cc1ccccc1)C2", "values": [{"measurement": "activity change, positive = activation", "setting": "[1]", "value": "-40.7% [at 11.4 µM]"}]}, {"compound": "CC(=O)O[C@H]1C(=O)[C@@]2(C)[C@H]([C@H](OC(=O)c3ccccc3)[C@]3(O)C[C@H](OC(=O)[C@H](O)[C@@H](NC(=O)c4ccccc4)c4ccccc4)C(C)=C1C3(C)C)[C@]1(OC(C)=O)CO[C@@H]1C[C@@H]2O", "values": [{"measurement": "outcome", "setting": "[2]", "value": "inactive"}]}, {"compound": "Cc1ccc(N)cc1O", "values": [{"measurement": "outcome", "setting": "[3]", "value": "inactive"}, {"measurement": "outcome", "setting": "[4]", "value": "inactive"}, {"measurement": "outcome", "setting": "[5]", "value": "inactive"}, {"measurement": "outcome", "setting": "[6]", "value": "inactive"}, {"measurement": "outcome", "setting": "[7]", "value": "inactive"}, {"measurement": "Potency", "setting": "[8]", "value": "inactive"}]}, {"compound": "CC(=O)c1cc2c(cc1O)OC(C)(C)C=C2", "values": [{"measurement": "outcome", "setting": "[1]", "value": "inactive"}]}, {"compound": "CC(=O)O[C@@H]1CC(C)=C2[C@H]1[C@H](C)CC[C@H]2/C=C(\\C)C(=O)O", "values": [{"measurement": "outcome", "setting": "[3]", "value": "inactive"}, {"measurement": "outcome", "setting": "[4]", "value": "inactive"}, {"measurement": "outcome", "setting": "[5]", "value": "inactive"}, {"measurement": "outcome", "setting": "[6]", "value": "inactive"}, {"measurement": "outcome", "setting": "[7]", "value": "inactive"}, {"measurement": "Potency", "setting": "[8]", "value": "inactive"}]}, {"compound": "COc1ccc(C[C@H](N)C(=O)N[C@@H]2[C@H](O)[C@H](n3cnc4c(N(C)C)ncnc43)O[C@@H]2CO)cc1", "values": [{"measurement": "outcome", "setting": "[1]", "value": "inactive"}]}, {"compound": "COc1ccc2c(OC)c3ccoc3nc2c1OC", "values": [{"measurement": "outcome", "setting": "[9]", "value": "inactive"}, {"measurement": "Potency", "setting": "[8]", "value": "12.6 µM (active)"}, {"measurement": "outcome", "setting": "[1]", "value": "inactive"}, {"measurement": "Potency", "setting": "[10]", "value": "10 µM (active)"}]}, {"compound": "Nc1ccccc1N", "values": [{"measurement": "outcome", "setting": "[3]", "value": "inactive"}, {"measurement": "outcome", "setting": "[4]", "value": "inactive"}, {"measurement": "outcome", "setting": "[5]", "value": "inactive"}, {"measurement": "outcome", "setting": "[6]", "value": "inactive"}, {"measurement": "outcome", "setting": "[7]", "value": "inactive"}]}, {"compound": "Nc1nc2c(ncn2[C@@H]2O[C@H](CO)[C@@H](O)[C@H]2O)c(=O)[nH]1", "values": [{"measurement": "Potency", "setting": "[8]", "value": "inactive"}]}, {"compound": "CC(C)C(N)C(=O)OCCOCn1cnc2c(=O)[nH]c(N)nc21", "note": "(configuration not stated)", "values": [{"measurement": "Potency", "setting": "[8]", "value": "inactive"}]}]}
